Measured values taken from PubChem BioAssay.
The source made the active and inactive calls. Cut-off read from the data, not from the text of the source: active = inhibition above about 31%; inactive = the rest.

assay: reversal of MRP1-mediated doxorubicin resistance, pilot screen, H69AR cells, doxorubicin co-treatment (AID 601); conditions: H69AR cells, CellTiter-Glo, 72 h; compound alone cytotoxicity; at 10 µM

Row | Compound | viability [%]
1 | CC(=O)Nc1ccc(S(=O)(=O)N(C2=NCC(C)S2)c2ccccc2)cc1 (stereo not given) | 91.7
2 | CCOc1nc(-c2ccccc2)ccc1-c1noc(-c2ccc(OC)c(OC)c2)n1 | 67.1
3 | Clc1ccc2c(c1)[C@H]1OCC[C@H]1[C@@H](c1ccco1)N2 | 86
4 | O=C(CSc1ccc(-c2ccccc2)nn1)N1CCOCC1 | 95.2
5 | COc1cc(CO)cc(-c2cc(CO)cc(OC)c2OC)c1OC | 92.5
6 | NCCCCCc1nnc(SC/C=C/c2ccccc2)o1 | 89.9
7 | O=c1c2[nH]c3ccc(Cl)cc3c2ncn1Cc1ccccn1 | 101
8 | CN(c1ccccc1C(=O)NCC1CCCO1)S(C)(=O)=O (stereo not given) | 101
9 | COc1ccc(N2C(=O)c3cccc4cccc(c34)C2=O)nn1 | 92.3
10 | CS(=O)(=O)NCC(c1cccnc1)N1CCN(c2ccc(F)cc2)CC1 (stereo not given) | 92.2
11 | CNC(=O)Oc1ccc2c(c1)[C@]1(C)CCN(C)[C@@H]1N2C | 93.9
12 | NC(N)=Nc1nc(CSCC/C(N)=N/S(N)(=O)=O)cs1 | 95.8
13 | CC(OC(=O)c1ccco1)C(=O)NCc1cccs1 (stereo not given) | 97.4
14 | COc1ccc(OC)c(NC(=O)CS(=O)(=O)c2ccccc2)c1 | 86.3
15 | Cc1cccc(C)c1-n1nnnc1SCSc1nnnn1-c1c(C)cccc1C | 72.1
16 | Nc1nc2ccc(OC(F)(F)F)cc2s1 | 71.9
17 | COc1ccccc1CC(=O)NCC1CCCO1 (stereo not given) | 99
18 | Cc1nc(N)[nH]c(=O)c1CCC(=O)OCC(C)C | 91.2
19 | CN1[C@@H]2CC(OC(=O)[C@H](CO)c3ccccc3)C[C@H]1[C@@H]1O[C@@H]12 (stereo not given in full) | 102
20 | Cn1c(=O)c2[nH]cnc2n(C)c1=O | 97.4

Row | Compound | viability [%]
21 | Cc1c(NC(=O)C(C)Oc2ncnc3ccccc23)c(=O)n(-c2ccccc2)n1C (stereo not given) | 97
22 | O=C(Cn1c(-c2cncs2)nc2ccccc21)NC1CCCC1 | 106
23 | COC(=O)Nc1sccc1C(=O)Nc1sccc1C(=O)OC | 52.2
24 | O=C1C2CC=C(Cl)CC2C(=O)N1CNc1ccccn1 (stereo not given) | 98.8
25 | CCOCCCNC(=O)C1CC(=O)N(C2CCCC2)C1 (stereo not given) | 94.6
26 | Cc1ccccc1Nc1nc(N)nc(CSCc2c(C)noc2C)n1 | 96.4
27 | O=C1OCCC1Sc1ncnc2sccc12 (stereo not given) | 104
28 | CC(C)N(C(=O)N1CCC(c2nc(-c3ccncc3)no2)CC1)C(C)C | 102
29 | COc1cccc2sc(NC(=O)c3ccc(S(=O)(=O)N4CCOCC4)cc3)nc12 | 86.7
30 | Cc1ccc(S(=O)(=O)N2CCN(C(=O)N3CCOCC3)C2C)cc1 (stereo not given) | 99
31 | Cc1cc(C)n(CC(=O)O)n1 | 88.4
32 | O=C(O)C1CCCN1C(=O)c1cccs1 (stereo not given) | 103
33 | O=C(NCCCN1CCN(c2cccc(Cl)c2)CC1)c1ccc(N2CCCC2=O)cc1 | 89.1
34 | Cc1nccn1CCCN1C(=O)OC2(CCCCC2)C1(C)O (stereo not given) | 98.5
35 | CN1CC=C2C(C#N)=C(N)C(C#N)(C#N)C(c3cccc(Cl)c3Cl)C2C1 (stereo not given) | 61.1
36 | CC(=O)OCC(=O)[C@@]12OC(C)(C)O[C@@H]1C[C@H]1[C@@H]3C[C@H](F)C4=CC(=O)C=C[C@]4(C)[C@@]3(F)[C@@H](O)C[C@@]12C | 106
37 | CCOc1nc(OCC)nc(N2CCC(C)CC2)n1 | 84.9
38 | CCOc1ccc(-c2nc(C#N)c(NCc3ccc4c(c3)OCO4)o2)cc1 | 70.4
39 | Cc1cccc(N2CCN(C(=O)C3CCCN(S(=O)(=O)c4cnc[nH]4)C3)CC2C)c1 (stereo not given) | 95.6
40 | CC(=O)c1ccccc1OCCn1nnc(-c2ccc(C)cc2)n1 | 80.1

assay: 384-well plate pilot, post-Golgi transport modulator project, inhibition of yeast transport mutant growth (AID 636); conditions: absorbance 615 nm, about 18 h, stronger effect = higher value

Row | Compound | inhibition
41 | CC(=O)Nc1ccc(S(=O)(=O)N(C2=NCC(C)S2)c2ccccc2)cc1 (stereo not given) | -2.47% (inactive)
42 | CCOc1nc(-c2ccccc2)ccc1-c1noc(-c2ccc(OC)c(OC)c2)n1 | -1.43% (inactive)
43 | Clc1ccc2c(c1)[C@H]1OCC[C@H]1[C@@H](c1ccco1)N2 | -0.13% (inactive)
44 | O=C(CSc1ccc(-c2ccccc2)nn1)N1CCOCC1 | -6.44% (inactive)
45 | COc1cc(CO)cc(-c2cc(CO)cc(OC)c2OC)c1OC | -8.67% (inactive)
46 | NCCCCCc1nnc(SC/C=C/c2ccccc2)o1 | -6.85% (inactive)
47 | O=c1c2[nH]c3ccc(Cl)cc3c2ncn1Cc1ccccn1 | -3.33% (inactive)
48 | CN(c1ccccc1C(=O)NCC1CCCO1)S(C)(=O)=O (stereo not given) | -4.11% (inactive)
49 | COc1ccc(N2C(=O)c3cccc4cccc(c34)C2=O)nn1 | -5.89% (inactive)
50 | CS(=O)(=O)NCC(c1cccnc1)N1CCN(c2ccc(F)cc2)CC1 (stereo not given) | -1.89% (inactive)
51 | CNC(=O)Oc1ccc2c(c1)[C@]1(C)CCN(C)[C@@H]1N2C | -3.12% (inactive)
52 | NC(N)=Nc1nc(CSCC/C(N)=N/S(N)(=O)=O)cs1 | 3.9% (inactive)
53 | CC(OC(=O)c1ccco1)C(=O)NCc1cccs1 (stereo not given) | -4.25% (inactive)
54 | COc1ccc(OC)c(NC(=O)CS(=O)(=O)c2ccccc2)c1 | -6.3% (inactive)
55 | Cc1cccc(C)c1-n1nnnc1SCSc1nnnn1-c1c(C)cccc1C | -7.81% (inactive)
56 | Nc1nc2ccc(OC(F)(F)F)cc2s1 | -0.13% (inactive)
57 | COc1ccccc1CC(=O)NCC1CCCO1 (stereo not given) | -8.13% (inactive)
58 | Cc1nc(N)[nH]c(=O)c1CCC(=O)OCC(C)C | -0.78% (inactive)
59 | CN1[C@@H]2CC(OC(=O)[C@H](CO)c3ccccc3)C[C@H]1[C@@H]1O[C@@H]12 (stereo not given in full) | -2.08% (inactive)
60 | Cn1c(=O)c2[nH]cnc2n(C)c1=O | -1.3% (inactive)

Row | Compound | inhibition
61 | Cc1c(NC(=O)C(C)Oc2ncnc3ccccc23)c(=O)n(-c2ccccc2)n1C (stereo not given) | -4.42% (inactive)
62 | O=C(Cn1c(-c2cncs2)nc2ccccc21)NC1CCCC1 | -4.05% (inactive)
63 | COC(=O)Nc1sccc1C(=O)Nc1sccc1C(=O)OC | 2.47% (inactive)
64 | O=C1C2CC=C(Cl)CC2C(=O)N1CNc1ccccn1 (stereo not given) | -2.05% (inactive)
65 | CCOCCCNC(=O)C1CC(=O)N(C2CCCC2)C1 (stereo not given) | -0.91% (inactive)
66 | Cc1ccccc1Nc1nc(N)nc(CSCc2c(C)noc2C)n1 | 3.51% (inactive)
67 | O=C1OCCC1Sc1ncnc2sccc12 (stereo not given) | -4.93% (inactive)
68 | CC(C)N(C(=O)N1CCC(c2nc(-c3ccncc3)no2)CC1)C(C)C | -4.86% (inactive)
69 | COc1cccc2sc(NC(=O)c3ccc(S(=O)(=O)N4CCOCC4)cc3)nc12 | -7.16% (inactive)
70 | Cc1ccc(S(=O)(=O)N2CCN(C(=O)N3CCOCC3)C2C)cc1 (stereo not given) | -8.08% (inactive)
71 | Cc1cc(C)n(CC(=O)O)n1 | -7.7% (inactive)
72 | O=C(O)C1CCCN1C(=O)c1cccs1 (stereo not given) | 3.15% (inactive)
73 | O=C(NCCCN1CCN(c2cccc(Cl)c2)CC1)c1ccc(N2CCCC2=O)cc1 | -1.1% (inactive)
74 | Cc1nccn1CCCN1C(=O)OC2(CCCCC2)C1(C)O (stereo not given) | -7.53% (inactive)
75 | CN1CC=C2C(C#N)=C(N)C(C#N)(C#N)C(c3cccc(Cl)c3Cl)C2C1 (stereo not given) | -4.67% (inactive)
76 | CC(=O)OCC(=O)[C@@]12OC(C)(C)O[C@@H]1C[C@H]1[C@@H]3C[C@H](F)C4=CC(=O)C=C[C@]4(C)[C@@]3(F)[C@@H](O)C[C@@]12C | 0.65% (inactive)
77 | CCOc1nc(OCC)nc(N2CCC(C)CC2)n1 | -5% (inactive)
78 | CCOc1ccc(-c2nc(C#N)c(NCc3ccc4c(c3)OCO4)o2)cc1 | 1.03% (inactive)
79 | Cc1cccc(N2CCN(C(=O)C3CCCN(S(=O)(=O)c4cnc[nH]4)C3)CC2C)c1 (stereo not given) | -0.26% (inactive)
80 | CC(=O)c1ccccc1OCCn1nnc(-c2ccc(C)cc2)n1 | -8.9% (inactive)
